# Unmarked numbers belong to inactive results. How the calls were made is not given here.
# B1: d4r5_design_ppi_490_dldesign_0_cycle0_af2pred (protein)
# chain: SKEEEAKKTGKEQVKKVKETAETGTAAETAETAQEARAELNEKAAEAGTEEARKIAEEAKKEIREIVKKKKEEEA
# B2: d4r5_design_ppi_497_dldesign_0_cycle0_af2pred (protein)
# chain: KKEEVRKITEEAIEKMRTVEPEEAVNAVQDAQFEMQGLAPTAETRRKVARLASEAARLVATGEKVEEGIEKLREAGEYLIESL
# B3: Pdl1_binder_AF2_2 (protein)
# chain: SIEEMVEEMEKLLEEAAKIVPEIKELLEKAKEIAKKAIEIAKKKGNGEAVAKIFRDMAEMTLRAAKFDKKGAENAALLMIKRAEDIAE
# B4: Pdl1_binder_AF2_3 (protein)
# chain: MEKAEERKKWLLEKLKELGVEVKEISLDGHVVITGAKSEEALKGAESLVKMFGLFLGVEAKVEVV
# B5: Pdl1_binder_AF2_5 (protein)
# chain: EEDLEKLVELARKALEHIKRAAEYSKEDESKMAEELAKAVALASEISKIDVEVAKLVLKAVNAVMKGDRLEEGVKLAEEALKRAEEKK
# B6: Pdl1_binder_AF2_6 (protein)
# chain: SDELRVEAVQVAQEASVAIARAERAVAEGDAEEIRRAAEELERAARRAEEQAERLEEAGDKGMAEFLRRVVERAREAAARARRAAEEL
# B7: Pdl1_binder_AF2_7 (protein)
# chain: DKESAAKKAIQLLEIARERVVADPAAAKAFKEAAKLVEVMLKDAGADEEKAEKVEEKAEKAADAYAAGDKETADKYYEEAVELVKEAA
# B8: Pdl1_binder_AF2_8 (protein)
# chain: YKLVVEAPNEKIAEQIKEIAESIGAKAEIEGMKVVIEADDKQTIEFIKLYAEEKGAKVLEIT
# B9: Pdl1_binder_AF2_12 (protein)
# chain: MHRTVTVKNEAEAIAAVIEAYHSGEKLTIVTDSEEIAKKAERLNKQLGGNATFEV
# B10: Pdl1_binder_AF2_13 (protein)
# chain: MYVLVAKADENEARFLKLMAEKLGVKAEVEGDIVTFVSDDKEAIEIIRRFLEKEGRVISFEE
# B11: Pdl1_binder_AF2_18 (protein)
# chain: DEETRREIAEHLLRVAKKDQGLVDAEIEGDKVRVKAKTEEQYEKGKIAAEAAAAIVGGEAEAEIV
# B12: Pdl1_binder_AF2_22 (protein)
# chain: YRIAIFFPSREKAEEWAAEARAAGRLVRYLTNLMVVEVDSEEEARAVAAEAEALGAATVFLD
# B13: Pdl1_binder_AF2_30 (protein)
# chain: MSKRDELLTKALEYLQKATKLVYEHDPETAREIAHHFSKAVADPEKAEEELEKALELAEKAAAEMERGEELRELMEKAKEYVLEYVKL
# B14: Pdl1_binder_AF2_33 (protein)
# chain: MEEAKRVAEQMALMMRAAGEEASVEVEGDKITIYYKGDDESLWEVAESVAEKIEEKYGVEVEVVR
# B15: Pdl1_binder_AF2_35 (protein)
# chain: SLKEKAEKHIEEAEKLAKKVGELADKEKAEKAIELLKKGTPESIVEAIALLDQLAKEEKENKEEVRKLASEAIVAAMKAAALLDAAEE
# B16: Pdl1_binder_AF2_37 (protein)
# chain: SETTLKETAKLIEVMAKDRGEFVKIEAKGDKIVLYTKTEEGAKKINKEGSKLAKSVGVEFEAKVA
# B17: Pdl1_binder_AF2_43 (protein)
# chain: SAIEKTKEKIRQLFESAGVEVEDIEVEGDTITVHVKEDTEAARQAALLANVYAEDKVGLKVVLEA
# B18: Pdl1_binder_AF2_45 (protein)
# chain: MIVHIETPTRDLQLFLKLYAEEKGFKVVEAGETSLVIESDLPREKVEKFIRIAEAMGAKVEVEE
# B19: Pdl1_binder_AF2_49 (protein)
# chain: SKKVRFQAYQASAEVIAKEVGGYVVSTGPDKVVIAAPTEEAAEKARKALDELGKAFGFGYEVFVA
# B20: Pdl1_binder_AF2_51 (protein)
# chain: MEVIYADTKEEATMKVMEALSRGVAREDILVYLKDAKDAEKLAKVWGVTAKLA
# B21: Pdl1_binder_AF2_52 (protein)
# chain: IKEKIEELEKKAEEEVEEAKKLDKEEANKKLNKLSTEIYIEAIQVNDEEFRKKAVEILTKIAKESKELGLEEAEKAASSFAEELKEKL
# B22: Pdl1_binder_AF2_61 (protein)
# chain: MYVVVAKGTEQQAKLFALIARDRGHEAEVEGDTAVVKTDDLEEAEKLAELARELGMEAEVIE
# B23: Pdl1_binder_AF2_64 (protein)
# chain: EEEEKKEKANLLRVEAAQKLSLVAEALPEVREKALEAIRKIFDKETIEEGVELAREIAERVAAEGTEEQARLAREAVEKAEEALKLEK
# B24: Pdl1_binder_AF2_65 (protein)
# chain: ETVRVDATTKETALALMEMGEKAGLKVVIGLTSKEDAEEVAEIAKKKGKFEVFHI
# B25: Pdl1_binder_AF2_66 (protein)
# chain: REQIYEQFLELAKAEAREFPGVVDVSREGDTLIVTTKTEEAAKEFEKRLQPIADSVGVKLETKVA
# B26: Pdl1_binder_AF2_72 (protein)
# chain: DEMDKLKVEAMKYGSKAIKIASEKDEELAERAAEALSLAMTDPEKGAKELRKIAEELEEKGLPEAAEYLRKAADYFERYAKLLKE
# B27: Pdl1_binder_AF2_73 (protein)
# chain: DEARDEAITELMLVASRALKAGPALAEAVELLLEAIHLAVEGRLEEAAELAERAAELAREAGDEEVAEEAERAAELARRAAEEEE
# B28: Pdl1_binder_AF2_76 (protein)
# chain: MYEVVIEGEKSVAEFIKLIAEQLGAEAEVEGDKAVIRTERREDAERLAEAAKRFGAEAEVRE
# B29: Pdl1_binder_AF2_79 (protein)
# chain: KREEALRKAAEAAVKAMEMAKKASDEAKVEIMEHFSRAMRAIKEGDFEEAIRHLRKAAEVAEEKVGKEVGEFIREAAREVERIA
# B30: Pdl1_binder_AF2_85 (protein)
# chain: EARELVKEAVEKFEKAAEEALKDFEKAEKLAKEALEKLYEAAKLDPSLRPVYQEAALHLVKALAHDDDPEKASEELKKAAEVAKKELE
# B31: Pdl1_binder_AF2_86 (protein)
# chain: MRLTIGIAETEEEAEELARRFREEGVEDFVVVTDLEEAVAIAREAGVPTTILAPKGFDTKALLKAAMELNEAGIPTSVQHIP
# B32: Pdl1_binder_AF2_87 (protein)
# chain: ERREELEAIAKATESLAELLELGEKDPEVRKAALRAAQIVAERLAERAEELGAEEAAELLRKAAEDPENALRYVREAAEKLRAEAEAL
# B33: Pdl1_binder_AF2_91 (protein)
# chain: DEKFKKIKKMAKVFSESTGKEIEVEKKGDEFIITAKDADEATYQAAKLLKARAEDLGVKARFKEA
# B34: Pdl1_binder_AF2_92 (protein)
# chain: PKVVVEADTEEEAEKMAKKFREMGAEAEIEGKTVVATSDSEELIKLIAVIARDRGLKAEVIP
# B35: Pdl1_binder_AF2_93 (protein)
# chain: REEKIEKVREAAEEAKKAGAIEDYEIEGDEVKFYRKDWKPESLLIVMKAAQVAALEGFKPTIVKS
# B36: Pdl1_binder_AF2_95 (protein)
# chain: LEEERREFEEVLERLLEVAEEDPEVRERAEEMVRRAREVAEREGVAAGAAEAAVGALRIASEASEEVRKRYLELASELQAIGQRVVRA
# B37: design_391_ca6baf5d-2451-47ba-bffc-fc886679966a_158_dldesign_0_cycle1_af2pred (protein)
# chain: AEEKRKKAQELYEKAIAEAKELAKKGDIGALLKVTMDAAKEILELDPSLEPLAEALRKQGTALAQEAIAAAIAAAA
# B38: design_391_ca6baf5d-2451-47ba-bffc-fc886679966a_164_dldesign_0_cycle1_af2pred (protein)
# chain: AGKVGELAAETLKVAAEARRVAAELPEIREEVTARTSRLVAEAFRAALSGTDEDTAKRALEELKRLLEEARELLEEA
# B39: design_391_ca6baf5d-2451-47ba-bffc-fc886679966a_175_dldesign_0_cycle1_af2pred (protein)
# chain: DEKLKKAEELAKQAAKATLTPTGKAEFDKLANEAMKLVSQLFKEDPAKGQKAAKALSEAIDQAKANAALAAAAA
# B40: design_391_ca6baf5d-2451-47ba-bffc-fc886679966a_206_dldesign_0_cycle1_af2pred (protein)
# chain: DWQAVALQAAEAAAQAAKEDPENAALFNEAAHLLLLAVARPETALELTEKALKLAEKAAKTGSELAKKAYELTKEALELLKAA
# Key:
# [1] = biological target: control:Baker_PD-L1, Q9NZQ7
# Chain of control:Baker_PD-L1, Q9NZQ7 (Q9NZQ7 whole entry): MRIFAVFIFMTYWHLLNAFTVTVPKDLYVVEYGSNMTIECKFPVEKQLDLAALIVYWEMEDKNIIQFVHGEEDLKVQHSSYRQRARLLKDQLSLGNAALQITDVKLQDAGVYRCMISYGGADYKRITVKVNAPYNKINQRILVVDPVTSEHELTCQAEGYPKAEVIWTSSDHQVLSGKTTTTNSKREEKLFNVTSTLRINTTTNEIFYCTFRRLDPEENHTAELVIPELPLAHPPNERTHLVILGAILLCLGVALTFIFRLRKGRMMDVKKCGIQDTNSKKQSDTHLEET
# Chain of CD276, Q5ZPR3 (Q5ZPR3 whole entry): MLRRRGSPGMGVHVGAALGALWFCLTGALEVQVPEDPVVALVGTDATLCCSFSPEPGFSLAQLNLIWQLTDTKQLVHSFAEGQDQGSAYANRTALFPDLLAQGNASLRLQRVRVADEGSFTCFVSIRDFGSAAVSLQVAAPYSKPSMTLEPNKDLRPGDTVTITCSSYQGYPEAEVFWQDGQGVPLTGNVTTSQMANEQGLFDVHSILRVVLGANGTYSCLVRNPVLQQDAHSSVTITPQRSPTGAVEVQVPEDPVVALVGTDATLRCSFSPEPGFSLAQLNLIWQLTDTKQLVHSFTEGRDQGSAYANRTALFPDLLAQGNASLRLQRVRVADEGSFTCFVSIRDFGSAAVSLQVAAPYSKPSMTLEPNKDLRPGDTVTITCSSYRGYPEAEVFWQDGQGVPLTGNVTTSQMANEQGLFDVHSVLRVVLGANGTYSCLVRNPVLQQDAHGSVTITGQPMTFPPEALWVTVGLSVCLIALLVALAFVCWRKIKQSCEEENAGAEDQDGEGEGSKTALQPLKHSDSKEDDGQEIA
# Chain of VTCN1, Q7Z7D3 (Q7Z7D3 whole entry): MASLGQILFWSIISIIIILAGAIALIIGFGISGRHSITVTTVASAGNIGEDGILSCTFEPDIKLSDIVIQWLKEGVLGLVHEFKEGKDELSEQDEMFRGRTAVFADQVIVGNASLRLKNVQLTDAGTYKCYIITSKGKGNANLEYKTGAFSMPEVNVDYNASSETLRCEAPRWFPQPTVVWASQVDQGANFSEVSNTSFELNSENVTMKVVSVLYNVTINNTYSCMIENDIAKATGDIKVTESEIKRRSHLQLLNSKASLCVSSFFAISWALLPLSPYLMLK
binder,measurement,setting,value
B1,binding in a display sort,"VTCN1, Q7Z7D3",not found
B2,binding in a display sort,"VTCN1, Q7Z7D3",not found
B3,binding in a display sort,[1],not found
B4,binding in a display sort,[1],not found
B5,binding in a display sort,[1],binds (active)
B6,binding in a display sort,[1],not found
B7,binding in a display sort,[1],not found
B8,binding in a display sort,[1],binds (active)
B9,binding in a display sort,[1],not found
B10,binding in a display sort,[1],not found
B11,binding in a display sort,[1],not found
B12,binding in a display sort,[1],not found
B13,binding in a display sort,[1],not found
B14,binding in a display sort,[1],not found
B15,binding in a display sort,[1],not found
B16,binding in a display sort,[1],not found
B17,binding in a display sort,[1],not found
B18,binding in a display sort,[1],binds (active)
B19,binding in a display sort,[1],not found
B20,binding in a display sort,[1],not found
B21,binding in a display sort,[1],not found
B22,binding in a display sort,[1],not found
B23,binding in a display sort,[1],not found
B24,binding in a display sort,[1],not found
B25,binding in a display sort,[1],not found
B26,binding in a display sort,[1],not found
B27,binding in a display sort,[1],not found
B28,binding in a display sort,[1],binds (active)
B29,binding in a display sort,[1],not found
B30,binding in a display sort,[1],not found
B31,binding in a display sort,[1],not found
B32,binding in a display sort,[1],not found
B33,binding in a display sort,[1],not found
B34,binding in a display sort,[1],not found
B35,binding in a display sort,[1],not found
B36,binding in a display sort,[1],not found
B37,binding in a display sort,"CD276, Q5ZPR3",not found
B38,binding in a display sort,"CD276, Q5ZPR3",not found
B39,binding in a display sort,"CD276, Q5ZPR3",not found
B40,binding in a display sort,"CD276, Q5ZPR3",not found
